Each structure is given as a SMILES string. Inconclusive results are not listed. Unmarked numbers belong to inactive results. Calls come from the whole dose curve; as a rule, active = well fitted cell-killing curve with a large enough effect in the repeat runs (not every such curve was filed as active); inconclusive = weak or mixed curves, or effect the other way; inactive = no such curve, though single readings can be large or run the other way.
% is set by controls: 0 for no effect and ±100 for the full control effect.

This test in a line: qHTS assay to identify small molecule antagonists of the farnesoid-X-receptor (FXR) signaling pathway - cell viability counter screen (AID 743221). Note: nearly all actives have a fitted effect of over 50% in size. As to conditions: FXR-bla HEK293T viability, CellTiter-Glo luminescence, 16 h; series mostly up to 62.6 µM; activity change, negative = cytotoxicity: at the top concentration. An excerpt: National Center for Advancing Translational Sciences [NCATS]
NIH Chemical Genomics Center [NCGC]
U.S. Environmental Protection Agency [EPA]
National Institutes of Environmental Health Sciences [NIEHS]
National Toxicology Program [NTP]
U.S. Food and Drug Administration [FDA]
The farnesoid-X-receptor (FXR), a nuclear hormone receptor, is highly expressed in liver, intestine, kidney and adrenal cortex. Natural ligands of FXR are the bile acids (Cholic acid, Chenodeoxy cholic acid etc). FXR is an important regulator of diverse metabolic pathways, including the bile acid homeostasis, lipid and glucose metabolisms. FXR regulates the expression of target genes by binding either as a monomer or as a heterodimer with the retinoid X receptor (RXR). Numerous studies have reported that FXR exerts protective function during cholestasis, diabetes, liver regeneration, and cancer. To identify compounds that inhibit FXR signaling, GeneBLAzer FXR-UAS-bla HEK 293T cell line (Invitrogen, Carlsbad, CA) containing a beta-lactamase reporter gene under the control of a UAS response element was used to screen the Tox21 10K compound library. The cytotoxicity of the Tox21 compound library against the FXR-bla cell line was tested in parallel by measuring the cell viability using CellTiter-Glo assay in the same wells.
Tox21 Assay Protocol Summary:
FXR-bla cells were dispensed at 5000 cells/5uL/well in 1536-well black wall/clear bottom plates using a Multidrop Combi (Thermo Fisher Scientific, Waltham, MA) dispenser. After the assay plates were incubated at 37 C and 5% CO2 for 5 h, 23 nL of compounds dissolved in DMSO, positive controls or DMSO only was transferred to the assay plate by a Pintool station (Kalypsys, San Diego, CA), followed by addition of 1 uL Chenodeoxycholic acid (50 uM, final concentration in the wells). The assay plates were incubated at 37C for 16 h. After 1 uL of LiveBLAzerTM B/G FRET substrate was added using a Bioraptr Flying Reagent Dispenser (FRD) workstation (Beckman Coulter, Indianapolis, IN), the plates were incubated at room temperature for 2 h, and fluorescence intensity was measured by an Envision plate reader (PerkinElmer, Shelton, CT). For cell viability readout that measures cytotoxicity, 4uL/well of CellTiter-Glo reagent was added into the assay plates using a Bioraptr FRD. After 30 min incubation at room temperature, the luminescence intensity in the plates was measured using a ViewLux plate reader (PerkinElmer).
`CCCCC(CC)COC(=O)COc1cc(Cl)c(Cl)cc1Cl` (stereo not given): the “activity change, negative = cytotoxicity” value is -4.53%.

`NC(=O)NS(=O)(=O)c1ccc(Cl)cc1`: the “activity change, negative = cytotoxicity” value was 6.33%. Regarding `CCOC(=O)NCCC[Si](OCC)(OCC)OCC`, the “activity change, negative = cytotoxicity” value was 14.9%. For `CC(=O)Nc1ccc(C)c(Cl)c1`, the “activity change, negative = cytotoxicity” value was 0.333%. As for `CCCCCCOc1ccc(N)cc1`, the “activity change, negative = cytotoxicity” value is -1.79%. `CC(=O)Oc1cc(C(C)C)c(OCCN(C)C)cc1C`: the “activity change, negative = cytotoxicity” value is -5.1%. The value for `Clc1cccc(-c2cc(Cl)cc(Cl)c2)c1` was 9.69%; that for `Cc1ccccc1C(=O)Nc1ccc(C(=O)N2CCCC(O)c3cc(Cl)ccc32)c(C)c1` (stereo not given) was -14.2%. Take `CN(CC1(C)CCCO1)S(=O)(=O)c1ccc(Cl)c(S(N)(=O)=O)c1` (stereo not given): the “activity change, negative = cytotoxicity” value is 8.52%. As to `OCCN(CCO)CCN(CCO)CCO`, the “activity change, negative = cytotoxicity” value is -22.7%. For `CC(C)(CO)[C@@H](O)C(=O)NCCC(=O)O`, the “activity change, negative = cytotoxicity” value was -4.33% [at 81.1 µM]. As for `Cc1cc(S(=O)(=O)O)c(N)cc1Cl`, the “activity change, negative = cytotoxicity” value was 2.72% [at 81.1 µM].

In the case of `CCCC1CCC(=O)O1` (stereo not given), the “activity change, negative = cytotoxicity” value was 0.0153%. On to `O=C1CCCc2ccccc21`, for which the “activity change, negative = cytotoxicity” value is 0.703% [at 81.1 µM]. Take `O=S(=O)(O)C(F)(F)F`: the “activity change, negative = cytotoxicity” value is 7.9%. Turning to `CC(Oc1c(Cl)cccc1Cl)C1=NCCN1` (stereo not given), the “activity change, negative = cytotoxicity” value was -3.79%. The value for `NCCC(O)(P(=O)(O)O)P(=O)(O)O` was 11.1%.

For the compound `O=C(O)[C@@H]1CSCN1`, the “activity change, negative = cytotoxicity” value is -15.7%.

Turning to `Cc1ccc([N+](=O)[O-])c(N)c1`, the “activity change, negative = cytotoxicity” value is -0.129%. As to `C=CCc1cc(OC)c(O)c(C(=O)NCCO)c1`, the “activity change, negative = cytotoxicity” value is -1.2%. As for `CC(C)C(=O)OC/C=C/c1ccccc1`, the “activity change, negative = cytotoxicity” value was -3.88%. Consider `CCN[C@H]1CN(CCCOC)S(=O)(=O)c2sc(S(N)(=O)=O)cc21`, for which the “activity change, negative = cytotoxicity” value is 3.22%. For the compound `ICCc1ccccc1`, the “activity change, negative = cytotoxicity” value was 0.714%. As to `COC(=O)/C=C(/C)N`, the “activity change, negative = cytotoxicity” value was 3.09%.

On to `CN(CCCN1c2ccccc2CCc2ccccc21)CC(=O)c1ccc(Cl)cc1`, for which the “activity change, negative = cytotoxicity” value is -5.21%.

Turning to `CCOc1ccc2nc(N)sc2c1`, the “activity change, negative = cytotoxicity” value is 2.71%. Take `CC1=C(CC(=O)O)c2cc(F)ccc2/C1=C\c1ccc(S(C)(=O)=O)cc1`: the “activity change, negative = cytotoxicity” value is -1.03%. `Cc1ncc(CO)c(CN)c1O`: the “activity change, negative = cytotoxicity” value is 5.23%. Consider `N#CSCC(=O)O`, for which the “activity change, negative = cytotoxicity” value is 21.8%. For `CCOC(=O)CS`, the “activity change, negative = cytotoxicity” value is -1.14% [at 81.1 µM]. The value for `COc1nc(C)nc(NC(=O)NS(=O)(=O)c2ccccc2OCCCl)n1` was 3.21%.

As for `Cc1cc(NS(=O)(=O)c2ccc(N)cc2)nc(C)n1`, the “activity change, negative = cytotoxicity” value is 2.56%. With `O=C1Nc2ccc([N+](=O)[O-])cc2C1=O`, the “activity change, negative = cytotoxicity” value was -1.85%. Consider `CCN(CC)CC1CCCCN1CC(=O)N1c2ccccc2C(=O)Nc2cccnc21` (stereo not given), for which the “activity change, negative = cytotoxicity” value is 3.87%. The value for `CNCCC(Oc1ccccc1OC)c1ccccc1` (stereo not given) was 2.81%.

As to `O=c1oc2c(O)c(O)cc3c(=O)oc4c(O)c(O)cc1c4c23`, the “activity change, negative = cytotoxicity” value was 0.37% [at 29.1 µM]. Consider `CCOC(=O)COc1ccc2c(c1)CC(NCC(O)c1cccc(Cl)c1)CC2` (stereo not given), for which the “activity change, negative = cytotoxicity” value is -4.58%.

As for `C[C@@H](N)C(=O)O`, the “activity change, negative = cytotoxicity” value was 5.59%. Take `OC[C@H]1O[C@@H](O[C@H]2[C@H](O)[C@@H](O)[C@H](O)O[C@@H]2CO)[C@H](O)[C@@H](O)[C@H]1O`: the “activity change, negative = cytotoxicity” value is 0.131%. Turning to `OCCN1CCN(CCO)CC1`, the “activity change, negative = cytotoxicity” value was -2.51% [at 81.1 µM].

(Values after PubChem BioAssay (Tox21).)
